In PubChem BioAssay (NCI):
Compounds without any hit were thinned out: in the full panel of roughly 79,000, 15% have a hit. Unmarked numbers belong to inactive results. Calls of active or inactive are those of the source. No stated cut-off is given here; in the data, active means growth inhibition above about 70%; inactive means the rest.

Assay: NCI Yeast Anticancer Drug Screen. Data for the bub3 strain (AID 167)
Details: S. cerevisiae bub3 mutant strain, at 50.0 µM, hits give high values
Outline: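 Steps: expose the mutant yeast strain to compound; grow alongside vehicle-treated cultures; measure growth; express inhibition against the vehicle cultures.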

SMILES	growth inhibition
CC(NC1=CC(=O)c2cccnc2C1=O)C(O)c1ccccc1 (stereo not given)	64.2%
CC(Oc1ccccc1)C(O)(c1ccc(N(C)C)cc1)c1ccc(N(C)C)cc1 (stereo not given)	1.4%
Cc1cc2c3ccccc3n(C)c2c2c1C(=O)c1ccccc1C2=O	17.4%
O=C(NNC(=O)c1ccc2ccccc2c1)c1ccc(Cl)c(Cl)c1	-5.25%
COc1nc(NC2OC(CO)C(O)C(O)C2O)c(/C=N/O)c(=O)n1C (stereo not given)	7.85%
COCCCNC(=O)C1C(=O)C(=O)N(CCCOC)C1=O (stereo not given)	-5%
O=C(N=Nc1c(O)[nH]c2c(Cl)cc(Cl)cc12)C(=O)Nc1cccc(C(F)(F)F)c1	-23.8%
CC(=O)CC(O)(C(F)(F)Cl)C(F)(Cl)Cl (stereo not given)	-30.1%
Cc1ccc(N=Cc2ccc(C(N)=S)cc2)cc1	18.8%
O=C(O)C1CCCN1Cc1ccc2c(c1)OCO2 (stereo not given)	-40.8%
C[N+](C)(C)c1cc[c]([Sn]([c]2ccc([N+](C)(C)C)cc2)([c]2ccc([N+](C)(C)C)cc2)[c]2ccc([N+](C)(C)C)cc2)cc1	-0.15%
O=C(Cl)c1c(F)c(F)c(F)c(F)c1F	1.25%
Cc1cn(C2CC(O)C(CO)C2C)c(=O)[nH]c1=O (stereo not given)	-11.8%
CCCCOc1cc(C(=O)O)ccc1[N+](=O)[O-]	-19.2%
O=C(O)C(Cc1ccccc1)NS(=O)(=O)Cc1ccccc1 (stereo not given)	-8.2%
CC(C)CC(NC(=O)c1cc([N+](=O)[O-])cc([N+](=O)[O-])c1)C(=O)O (stereo not given)	-41.2%
COC(=O)c1cc(=O)n(C)[nH]1	6.65%
CCN(CC)Cc1cc(N=Nc2ccc(-c3ccc(N)c(OC)c3)cc2OC)c2ccccc2c1O	-4.8%
COC(=O)NC1=Nc2ccccc2N(C(=O)Oc2ccccc2)S1	83.2% (active)
CC(=O)OC1CCC2(C)C(=CCC3C2CCC2(C)/C(=N\NS(=O)(=O)c4ccc(C)cc4)CCC32)C1 (stereo not given)	40.3%

SMILES	growth inhibition
COc1ccc(/C=C2\N=C(c3ccc([N+](=O)[O-])cc3)OC2=O)cc1Br	-1.95%
CCN(CC)CCC(=O)O	-10.7%
CS(=O)(=O)N1CC(CCl)c2ccc(NO)cc21 (stereo not given)	0.45%
CCSCC(C)C(=O)OC (stereo not given)	2.85%
COc1ccc(C(CC(=O)O)c2cc3c(cc2OC)OCO3)cc1 (stereo not given)	1.1%
C[OH2+].[Cl][Cu+].[Cl][Cu+].[NH-]CCC([OH2+])CC[NH-]	-2.8%
O=C(Nc1ccc(F)cc1)c1cc2c(cc1Cl)Sc1nccn1S2(=O)=O	3.55%
CC(C)(CCC(=O)O)CCC(=O)O	-4%
COc1cc(/C=C/C=C2\CCC/C(=C\C=C\c3ccc(O)c(OC)c3)C2=O)ccc1O	10.8%
CCOC(=O)/C(C#N)=C/Nc1[nH]c(=O)c(C#N)c(-c2ccc(Cl)cc2)c1SC	2.1%
C[C@H]1C[C@](C)(CO)Oc2oc3ccccc3c(=O)c21	7.2%
CCC1(C(=O)O)NC(=O)NC1=O (stereo not given)	4.5%
C=C1CC2(CCC3C4CC=C5CC(O)CCC5(C)C4CCC32C)OC1=O (stereo not given)	8.15%
Nc1nc(Cc2ccccc2)cs1	3.35%
O=[N+]([O-])c1cc([N+](=O)[O-])c(/C=C/c2ccccc2Cl)cc1/C=C/c1ccccc1Cl	0.05%
CC(=O)Oc1cccc2c1C(=O)C1CC(O)C3(C=O)OC(C)(C)OC2(C)C13 (stereo not given)	-3.45%
C#CC(C)(CC)OC(C)=O (stereo not given)	19.9%
O=C1NC(=O)C(=CN2C(=O)/C(=C/c3ccc(O)cc3)SC2=S)C(=O)N1	1.8%
O=C(c1ccccc1)c1cc[n+]([O-])cc1	-8.7%
COc1c(NC(=O)c2ccc(C(=O)Nc3cccc([N+](=O)[O-])c3OC)cc2)cccc1[N+](=O)[O-]	-2.2%

Assay: NCI Yeast Anticancer Drug Screen. Data for the mlh1 rad18 strain (AID 175)
Details: S. cerevisiae mlh1 rad18 strain growth inhibition; at 50.0 µM; hits give high values
Outline: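 Yeast w/ defined DNA-repair lesions; compound exposure; growth vs vehicle controls → % inhibition.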

SMILES	growth inhibition
CC(NC1=CC(=O)c2cccnc2C1=O)C(O)c1ccccc1 (stereo not given)	71.3% (active)
CC(Oc1ccccc1)C(O)(c1ccc(N(C)C)cc1)c1ccc(N(C)C)cc1 (stereo not given)	11.9%
Cc1cc2c3ccccc3n(C)c2c2c1C(=O)c1ccccc1C2=O	11.2%
O=C(NNC(=O)c1ccc2ccccc2c1)c1ccc(Cl)c(Cl)c1	-14.1%
COc1nc(NC2OC(CO)C(O)C(O)C2O)c(/C=N/O)c(=O)n1C (stereo not given)	4.45%
COCCCNC(=O)C1C(=O)C(=O)N(CCCOC)C1=O (stereo not given)	-10.6%
O=C(N=Nc1c(O)[nH]c2c(Cl)cc(Cl)cc12)C(=O)Nc1cccc(C(F)(F)F)c1	-14%
CC(=O)CC(O)(C(F)(F)Cl)C(F)(Cl)Cl (stereo not given)	-35.8%
Cc1ccc(N=Cc2ccc(C(N)=S)cc2)cc1	24%
O=C(O)C1CCCN1Cc1ccc2c(c1)OCO2 (stereo not given)	-36.8%
C[N+](C)(C)c1cc[c]([Sn]([c]2ccc([N+](C)(C)C)cc2)([c]2ccc([N+](C)(C)C)cc2)[c]2ccc([N+](C)(C)C)cc2)cc1	11.3%
O=C(Cl)c1c(F)c(F)c(F)c(F)c1F	-18.9%
Cc1cn(C2CC(O)C(CO)C2C)c(=O)[nH]c1=O (stereo not given)	-24.9%
CCCCOc1cc(C(=O)O)ccc1[N+](=O)[O-]	-3.1%
O=C(O)C(Cc1ccccc1)NS(=O)(=O)Cc1ccccc1 (stereo not given)	-2.15%
CC(C)CC(NC(=O)c1cc([N+](=O)[O-])cc([N+](=O)[O-])c1)C(=O)O (stereo not given)	-5.5%
COC(=O)c1cc(=O)n(C)[nH]1	-1.05%
CCN(CC)Cc1cc(N=Nc2ccc(-c3ccc(N)c(OC)c3)cc2OC)c2ccccc2c1O	27.4%
COC(=O)NC1=Nc2ccccc2N(C(=O)Oc2ccccc2)S1	33.9%
CC(=O)OC1CCC2(C)C(=CCC3C2CCC2(C)/C(=N\NS(=O)(=O)c4ccc(C)cc4)CCC32)C1 (stereo not given)	49.5%

SMILES	growth inhibition
COc1ccc(/C=C2\N=C(c3ccc([N+](=O)[O-])cc3)OC2=O)cc1Br	29.4%
CCN(CC)CCC(=O)O	-5.2%
CS(=O)(=O)N1CC(CCl)c2ccc(NO)cc21 (stereo not given)	-32.4%
CCSCC(C)C(=O)OC (stereo not given)	-40.3%
COc1ccc(C(CC(=O)O)c2cc3c(cc2OC)OCO3)cc1 (stereo not given)	-1.75%
C[OH2+].[Cl][Cu+].[Cl][Cu+].[NH-]CCC([OH2+])CC[NH-]	8.2%
O=C(Nc1ccc(F)cc1)c1cc2c(cc1Cl)Sc1nccn1S2(=O)=O	2.7%
CC(C)(CCC(=O)O)CCC(=O)O	36%
COc1cc(/C=C/C=C2\CCC/C(=C\C=C\c3ccc(O)c(OC)c3)C2=O)ccc1O	14.2%
CCOC(=O)/C(C#N)=C/Nc1[nH]c(=O)c(C#N)c(-c2ccc(Cl)cc2)c1SC	16.8%
C[C@H]1C[C@](C)(CO)Oc2oc3ccccc3c(=O)c21	13.1%
CCC1(C(=O)O)NC(=O)NC1=O (stereo not given)	-4.25%
C=C1CC2(CCC3C4CC=C5CC(O)CCC5(C)C4CCC32C)OC1=O (stereo not given)	15.2%
Nc1nc(Cc2ccccc2)cs1	12.6%
O=[N+]([O-])c1cc([N+](=O)[O-])c(/C=C/c2ccccc2Cl)cc1/C=C/c1ccccc1Cl	0.5%
CC(=O)Oc1cccc2c1C(=O)C1CC(O)C3(C=O)OC(C)(C)OC2(C)C13 (stereo not given)	3.6%
C#CC(C)(CC)OC(C)=O (stereo not given)	20.3%
O=C1NC(=O)C(=CN2C(=O)/C(=C/c3ccc(O)cc3)SC2=S)C(=O)N1	14.7%
O=C(c1ccccc1)c1cc[n+]([O-])cc1	12.7%
COc1c(NC(=O)c2ccc(C(=O)Nc3cccc([N+](=O)[O-])c3OC)cc2)cccc1[N+](=O)[O-]	-1.3%
